Reference: PubChem BioAssay (Tox21)
Inconclusive results are not listed. Activity calls are given as the source filed them. Unless noted, calls follow the shape of the dose curve; as a rule, active = well fitted curve in the direction sought with a large enough effect in the repeat runs; inconclusive = weak or mixed curves; inactive = no such curve, though single readings can be large; an effect the other way counts as inactive or inconclusive. Where a SMILES comes first, the peptide text is derived from it.

Legend:
[1] = qHTS assay to identify small molecule antagonists of the estrogen receptor beta (ER-beta) signaling pathway - cell viability counter screen (AID 1259382); also: series mostly up to about 92 µM; nearly all actives have a fitted effect of over 55% in size
Summary of the method: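 Agonist-stimulated (1nM E2) ER-beta-UAS-bla HEK293T cells are incubated with library compounds for 16 hr at 37C. Cell viability is then assessed in the reporter-assay wells by adding CellTiter-Glo and reading luminescence after 30 min.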

[2] = qHTS assay to identify small molecule agonists or antagonists of the thyroid stimulating hormone receptor (TSHR) signaling pathway - wild type cell line counter screen (AID 1259384; calls by dose curve)
Summary of the method: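 Wild-type Hek293 cells, 800/well, 18 h at 37C, then compound with Ro20-1724 for 30 min RT. cAMP by HTRF (cAMP-d2/anti-cAMP cryptate), 1 h RT, fluorescence read. 15 concentrations, triplicates.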

[3] = qHTS assay to identify small molecule agonists of the estrogen receptor alpha (ER-alpha) signaling pathway in the presence of an antagonist - cell viability counter screen (AID 1259386);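 also: series mostly up to about 92 µM; cells exposed to compounds for 22 h at 37 °C before the viability read; nearly all actives have a fitted effect of over 30% in size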
Summary of the method: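 ICI-182,780 at 10.0nM final accompanies the compound titration (15 concentrations, 22hr, 37C) on VM7Luc4E2 cells. The CellTiter-Fluor fluorescence readout runs in the same wells as the luciferase assay.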

[4] = target: Progesterone receptor (Homo sapiens) (UniProt P06401); test: qHTS assay to identify small molecule agonists of the progesterone receptor (PR) signaling pathway (AID 1346784; calls by dose curve; also: nearly all actives have a fitted effect of over 30% in size)
Chain of Progesterone receptor (Homo sapiens) (P06401 whole entry, looked up): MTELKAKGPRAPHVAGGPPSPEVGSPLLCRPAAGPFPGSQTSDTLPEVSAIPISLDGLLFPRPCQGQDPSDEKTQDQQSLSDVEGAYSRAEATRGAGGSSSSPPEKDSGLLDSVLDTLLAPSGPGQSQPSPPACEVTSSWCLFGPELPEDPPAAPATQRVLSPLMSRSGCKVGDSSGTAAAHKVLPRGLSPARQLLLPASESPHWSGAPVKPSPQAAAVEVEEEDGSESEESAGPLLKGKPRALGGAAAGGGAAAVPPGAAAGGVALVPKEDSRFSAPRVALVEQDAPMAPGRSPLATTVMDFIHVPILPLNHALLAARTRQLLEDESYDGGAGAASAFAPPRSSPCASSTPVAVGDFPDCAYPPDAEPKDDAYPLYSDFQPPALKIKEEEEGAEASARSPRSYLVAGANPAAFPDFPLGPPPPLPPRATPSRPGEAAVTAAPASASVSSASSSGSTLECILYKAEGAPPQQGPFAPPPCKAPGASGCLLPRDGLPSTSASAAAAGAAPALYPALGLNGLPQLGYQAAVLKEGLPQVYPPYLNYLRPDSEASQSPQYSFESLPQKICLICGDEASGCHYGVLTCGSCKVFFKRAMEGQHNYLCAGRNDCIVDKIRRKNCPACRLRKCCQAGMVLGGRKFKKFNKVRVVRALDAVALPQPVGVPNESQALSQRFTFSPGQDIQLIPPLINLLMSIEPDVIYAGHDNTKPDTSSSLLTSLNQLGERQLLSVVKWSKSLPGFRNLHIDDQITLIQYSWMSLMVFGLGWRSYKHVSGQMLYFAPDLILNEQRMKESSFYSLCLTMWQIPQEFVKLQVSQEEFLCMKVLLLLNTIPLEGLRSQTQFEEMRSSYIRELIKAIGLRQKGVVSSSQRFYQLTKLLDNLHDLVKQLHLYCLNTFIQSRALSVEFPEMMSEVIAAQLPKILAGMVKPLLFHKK
Summary of the method: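 HEK 293T PR-UAS-bla reporter cells, 2% charcoal-stripped FBS; 6 hr settle at 37C/5% CO2, compound (DMSO) 16 hr, LiveBLAzer B/G FRET substrate 2 hr RT, fluorescence intensity read.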

[5] = qHTS assay to identify small molecule antagonists of the progesterone receptor (PR) signaling pathway - cell viability counter screen (AID 1346798); also: series mostly up to about 92 µM; nearly all actives have a fitted effect of over 50% in size
Summary of the method: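 Luminescence readout (CellTiter-Glo, 30 min, RT) of viability in PR-UAS-bla HEK293T cells exposed to compound and R5020 agonist for 16 hr at 37C, 5% CO2; run in the same wells as the beta-lactamase reporter read.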

[6] = qHTS assay to identify small molecule agonists of the progesterone receptor (PR) signaling pathway - cell viability counter screen (AID 1346799; calls by dose curve; also: nearly all actives have a fitted effect of over 45% in size)
Summary of the method: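 HEK293T PR-UAS-bla, 3,000 cells/well, 2% charcoal-stripped FBS; 6 h settle, compound 16 h at 37C/5% CO2; LiveBLAzer 2 h RT, then CellTiter-Glo 30 min RT, luminescence read.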

[7] = qHTS assay to identify small molecule antagonists of the TGF-beta/Smad signaling pathway - cell viability counter screen (AID 1346824); also: nearly all actives have a fitted effect of over 50% in size
Summary of the method: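 SBE-bla HEK 293T cells, incubated overnight, then compound plus 0.25 ng/mL TGF-beta1 (stock added) for 5 hr at 37 C. Viability was read in the same wells by CellTiter-Glo luminescence after 30 min at room temperature.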

[8] = qHTS assay to identify small molecule agonists of the TGF-beta/Smad signaling pathway - cell viability counter screen (AID 1346829); also: top concentration of the series differs between compounds; nearly all actives have a fitted effect of over 45% in size
Summary of the method: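 Cytotoxicity counter screen: CellTiter-Glo luminescence (30 min, room temperature) measured in the SBE-bla HEK 293T reporter wells after 5 hr compound treatment at 37 C and the 2 hr substrate step.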

[9] = qHTS assay to identify small molecule agonists of the TGF-beta/Smad signaling pathway (AID 1346859; active = well fitted activation curve with a large enough effect in the signal ratio in the repeat runs, not every such curve was filed as active; the % refers to the signal ratio; also: series mostly up to about 77 µM)
Summary of the method: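 Read-out: fluorescence at 460 and 530 nm (405 nm excitation) after a 2 hr room-temperature incubation with beta-lactamase FRET substrate. SBE-bla HEK 293T cells had been treated with test compounds for 5 hr at 37 C.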

[10] = target: Thyrotropin-releasing hormone receptor (Homo sapiens) (UniProt P34981); test: qHTS assay to identify small molecule antagonists of the thyrotropin-releasing hormone receptor (TRHR) signaling pathway (AID 1346877; active = well fitted inhibition curve with a large enough effect in the repeat runs, not every such curve was filed as active; also: series mostly up to about 51 µM)
Chain of Thyrotropin-releasing hormone receptor (Homo sapiens) (P34981 whole entry, looked up): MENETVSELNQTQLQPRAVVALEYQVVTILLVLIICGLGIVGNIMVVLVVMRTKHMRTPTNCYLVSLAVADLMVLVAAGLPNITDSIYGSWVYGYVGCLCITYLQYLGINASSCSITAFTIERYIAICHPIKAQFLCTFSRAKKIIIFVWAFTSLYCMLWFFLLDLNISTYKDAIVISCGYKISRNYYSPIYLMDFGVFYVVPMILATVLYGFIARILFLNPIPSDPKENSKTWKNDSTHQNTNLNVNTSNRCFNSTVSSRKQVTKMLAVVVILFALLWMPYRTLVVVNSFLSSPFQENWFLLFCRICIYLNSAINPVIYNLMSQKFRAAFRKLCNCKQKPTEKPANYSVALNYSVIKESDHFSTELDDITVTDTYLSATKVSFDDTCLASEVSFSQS
Summary of the method: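 Screening used HEK293 cells engineered with TRHR, with a brief 5 min room-temperature compound exposure preceding addition of TRH to 1 nM. The read-out was kinetic calcium-dye fluorescence, concentration-response from 15 doses in triplicate.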

[11] = target: Thyrotropin-releasing hormone receptor (Homo sapiens) (UniProt P34981); test: qHTS assay to identify small molecule agonists of the thyrotropin-releasing hormone receptor (TRHR) signaling pathway (AID 1346891; calls by dose curve;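 also: HEK293 cells expressing TRHR with calcium dye readout; series mostly up to about 58 µM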)
Summary of the method: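 HEK293/TRHR cells, 1500 per well, 18 h 37 °C; Ca dye 2 h 37 °C; pin-tool compound addition (agonist mode); kinetic fluorescence 3 min, 1 s reads; 15 concentrations, triplicate.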

[12] = Human pregnane X receptor (PXR) small molecule agonists, qHTS cell viability counter screen (AID 1346977); also: nearly all actives have a fitted effect of over 50% in size
Summary of the method: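 Fluorescence read-out (CellTiter-Fluor) of viability in PXR-Luc HepG2 cells, multiplexed with the luciferase agonist read. Compounds in DMSO added after 5hr plating; 24hr total exposure at 37C, 5% CO2.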

[13] = Caspase-3/7 induction in HepG2 cells by small molecules, qHTS assay (AID 1346978); also: nearly all actives have a fitted effect of over 15% in size
Summary of the method: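 Wild-type HepG2 cells, 2,000/well, settled 5 hr at 37 C and 5% CO2, then compound-treated for 17 hr; caspase-3/7 activity read by luminescent Caspase-Glo 3/7 after 30 min at room temperature.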

[14] = Caspase-3/7 induction in CHO-K1 cells by small molecules, qHTS cell viability counter screen (AID 1346979); also: nearly all actives have a fitted effect of over 35% in size
Summary of the method: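 CHO-K1 wt, 1,500 cells/well; 5hr pre-incubation 37C/5% CO2; compound pin transfer (DMSO); 16hr exposure; CellTiter-Fluor added, 1hr, fluorescence read.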

[15] = Caspase-3/7 induction in CHO-K1 cells by small molecules, qHTS assay (AID 1346980); also: nearly all actives have a fitted effect of over 15% in size
Summary of the method: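 Wild-type CHO-K1 cells exposed to compounds for 17hr at 37 C, 5% CO2. Caspase-3/7 activity then measured by Caspase-Glo 3/7 luminescence after 30min at room temperature.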

[16] = Caspase-3/7 induction in HepG2 cells by small molecules, qHTS cell viability counter screen (AID 1346981); also: series mostly up to about 92 µM; nearly all actives have a fitted effect of over 30% in size
Summary of the method: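 Multiplexed with the caspase-3/7 assay: HepG2 cells, 16 hr compound treatment, CellTiter-Fluor viability detection by fluorescence.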

[17] = target: Progesterone receptor (Homo sapiens) (UniProt P06401); test: qHTS assay to identify small molecule antagonists of the progesterone receptor (PR) signaling pathway (AID 1346795; active = well fitted inhibition curve with a large enough effect in the signal ratio in the repeat runs, not every such curve was filed as active; the % refers to the signal ratio)
Summary of the method: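 Beta-lactamase reporter, HEK293T PR-UAS-bla line; 2% charcoal-stripped FBS; 6 hr pre-incubation, 37C/5% CO2. Compound + R5020 1 nM final, 16 hr. LiveBLAzer B/G FRET substrate, 2 hr RT; fluorescence intensity read.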

[18] = target: Estrogen receptor (Homo sapiens) (UniProt P03372); test: qHTS assay to identify small molecule agonists of the estrogen receptor alpha (ER-alpha) signaling pathway in the presence of an antagonist (AID 1259383; calls by dose curve; also: top concentration of the series differs between compounds; nearly all actives have a fitted effect of over 15% in size)
Chain of Estrogen receptor (Homo sapiens) (P03372 whole entry, looked up): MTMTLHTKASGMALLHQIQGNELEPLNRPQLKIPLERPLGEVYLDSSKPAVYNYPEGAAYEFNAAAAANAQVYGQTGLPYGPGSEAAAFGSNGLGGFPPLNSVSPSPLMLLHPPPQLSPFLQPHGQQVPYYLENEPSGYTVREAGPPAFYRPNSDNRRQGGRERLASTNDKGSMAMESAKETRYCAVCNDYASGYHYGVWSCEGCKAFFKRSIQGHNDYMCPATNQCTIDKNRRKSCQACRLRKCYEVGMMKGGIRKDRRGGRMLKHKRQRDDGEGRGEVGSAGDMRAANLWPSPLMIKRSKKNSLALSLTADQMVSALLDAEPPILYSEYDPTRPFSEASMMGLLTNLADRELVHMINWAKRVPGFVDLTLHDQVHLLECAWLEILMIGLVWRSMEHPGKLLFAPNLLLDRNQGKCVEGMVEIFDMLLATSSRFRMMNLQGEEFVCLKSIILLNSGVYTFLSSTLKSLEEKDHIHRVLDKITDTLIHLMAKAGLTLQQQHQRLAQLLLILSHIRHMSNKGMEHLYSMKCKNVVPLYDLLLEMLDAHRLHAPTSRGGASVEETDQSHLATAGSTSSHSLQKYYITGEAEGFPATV
Summary of the method: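 Using VM7Luc4E2 cells seeded 24hr before treatment, antagonist ICI-182,780 (10.0nM final) was added, followed by compounds at 15 concentrations. Plates incubated 22hr; ONE-Glo luminescence quantified reporter activity.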

[19] = target: Thyrotropin receptor (Homo sapiens) (UniProt P16473); test: qHTS assay to identify small molecule antagonists of the thyroid stimulating hormone receptor (TSHR) signaling pathway (AID 1259385; calls by dose curve; also: nearly all actives have a fitted effect of over 20% in size)
Chain of Thyrotropin receptor (Homo sapiens) (P16473 whole entry, looked up): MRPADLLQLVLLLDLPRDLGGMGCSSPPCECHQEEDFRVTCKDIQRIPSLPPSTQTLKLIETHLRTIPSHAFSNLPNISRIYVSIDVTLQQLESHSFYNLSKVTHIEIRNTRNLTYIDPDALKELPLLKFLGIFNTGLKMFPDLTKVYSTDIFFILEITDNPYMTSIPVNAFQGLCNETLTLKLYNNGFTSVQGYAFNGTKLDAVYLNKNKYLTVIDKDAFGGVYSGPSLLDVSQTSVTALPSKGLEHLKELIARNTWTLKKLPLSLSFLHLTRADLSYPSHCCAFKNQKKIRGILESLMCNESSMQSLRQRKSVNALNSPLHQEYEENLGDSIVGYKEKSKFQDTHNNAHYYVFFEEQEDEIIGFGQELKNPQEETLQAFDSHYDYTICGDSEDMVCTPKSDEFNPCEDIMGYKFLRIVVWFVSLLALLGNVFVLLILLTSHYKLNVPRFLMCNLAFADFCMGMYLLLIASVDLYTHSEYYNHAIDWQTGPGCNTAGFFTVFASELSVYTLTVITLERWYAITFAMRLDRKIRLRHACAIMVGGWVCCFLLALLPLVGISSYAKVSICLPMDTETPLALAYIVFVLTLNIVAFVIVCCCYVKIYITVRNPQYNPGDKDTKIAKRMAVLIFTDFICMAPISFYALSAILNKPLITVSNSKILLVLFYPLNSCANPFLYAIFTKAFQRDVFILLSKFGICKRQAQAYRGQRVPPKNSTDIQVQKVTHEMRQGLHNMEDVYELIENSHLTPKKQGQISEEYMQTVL
Summary of the method: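 TSHR-HEK293 cells (800/well) plated 18 h, then compounds with Ro20-1724 and TSH at 1.5 ng/mL final, 30 min at room temperature. cAMP quantified by HTRF (cAMP-d2/anti-cAMP-cryptate, 1 h); 15 concentrations in triplicate.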
% is scaled to controls: 0 for no effect and ±100 for the full control effect.

CC(=O)C(C)O (configuration not stated)
inactive: outcome [1] | outcome [2] | outcome [3] | Potency [4] | outcome [5] | outcome [6] | outcome [7] | outcome [8] | outcome [9] | outcome [10] | outcome [11] | outcome [12] | outcome [13] | Potency [14] | outcome [15] | outcome [16]

Cn1c(=O)c2[nH]c(Br)nc2n(C)c1=O
inactive: outcome [1] | outcome [2] | outcome [3] | Potency [4] | Potency [17] | outcome [5] | outcome [6] | outcome [7] | outcome [8] | outcome [9] | outcome [10] | outcome [11] | outcome [12] | outcome [13] | Potency [14] | outcome [15] | outcome [16]

N[C@@H](Cc1ccc(O)cc1)C(=O)O
inactive: activity change, negative = cytotoxicity [1] 2.66% [at 8.39 µM] | cAMP activity change [2] 6.84% [at 8.39 µM] | activity change, negative = cytotoxicity [3] 1.69% [at 8.39 µM] | activation [4] -2.73% [at 8.39 µM] | activity change, negative = inhibition [17] 7.58% [at 8.39 µM] | activity change, negative = cytotoxicity [6] -21.8% [at 8.39 µM] | viability change, negative = cytotoxic [7] -8.39% [at 6.97 µM] | activity change, negative = cytotoxicity [8] 9.15% [at 6.97 µM] | activation [9] 4.2% [at 6.97 µM] | activity, negative = inhibition [10] -2.4% [at 4.65 µM] | activation [11] -0.36% [at 5.23 µM] | activity change, negative = cytotoxicity [12] -1.74% [at 8.39 µM] | caspase activation [13] -1.72% [at 8.39 µM] | activity change, negative = cytotoxicity [14] 1.62% [at 8.39 µM] | caspase-3/7 activation [15] -1.08% [at 8.39 µM] | activity change, negative = cytotoxicity [16] -1.35% [at 8.39 µM]

c1ccc(B(c2ccccc2)c2ccccc2)cc1
inactive: outcome [1] | outcome [3] | Potency [4] | outcome [5] | outcome [6] | outcome [7] | outcome [8] | outcome [9] | outcome [10] | outcome [11] | outcome [12] | outcome [13] | Potency [14] | outcome [15]

c1ccc2c(CC3=NCCN3)cccc2c1
inactive: outcome [1] | outcome [2] | outcome [3] | Potency [4] | outcome [5] | outcome [6] | outcome [7] | outcome [8] | outcome [9] | outcome [12] | outcome [13] | outcome [15] | outcome [16]

CC(=O)O[Si](C)(OC(C)=O)OC(C)=O
inactive: outcome [1] | outcome [2] | outcome [3] | Potency [4] | outcome [5] | outcome [6] | outcome [8] | outcome [9] | outcome [12] | outcome [13] | Potency [14] | outcome [15] | outcome [16]

CCCc1ccc(O)cc1
inactive: Potency [18] | outcome [2] | outcome [19] | outcome [3] | Potency [4] | Potency [17] | outcome [5] | outcome [6] | outcome [7] | outcome [8] | outcome [9] | outcome [10] | outcome [11] | outcome [13] | Potency [14] | outcome [15] | outcome [16]

CC(=O)c1cc(C)oc1C
inactive: outcome [1] | outcome [3] | Potency [4] | Potency [17] | outcome [5] | outcome [6] | outcome [7] | outcome [8] | outcome [9] | outcome [10] | outcome [11] | outcome [12] | outcome [13] | Potency [14] | outcome [15] | outcome [16]

CCCC(=O)OCCC(C)CCC=C(C)C (configuration not stated)
inactive: outcome [1] | outcome [2] | Potency [4] | Potency [17] | outcome [5] | outcome [6] | outcome [7] | outcome [8] | outcome [9] | outcome [10] | outcome [11] | outcome [13] | outcome [15] | outcome [16]

CC(=O)N[C@@H](CO)C(=O)N[C@@H](CC(=O)O)C(=O)N[C@@H](CCCCN)C(=O)N1CCC[C@H]1C(=O)O (Ac-SDKP-OH)
inactive: outcome [1] | outcome [3] | Potency [4] | outcome [6] | outcome [7] | outcome [9] | outcome [10] | outcome [11] | outcome [12] | outcome [13] | outcome [15] | outcome [16]

CN(C)CC/C=C1/c2ccccc2COc2ccc(CC(=O)O)cc21
inactive: outcome [1] | outcome [2] | outcome [19] | Potency [4] | Potency [17] | outcome [5] | outcome [6] | outcome [8] | outcome [9] | outcome [10] | outcome [11] | outcome [13] | outcome [15] | outcome [16]

CCOc1cccc(N)c1
inactive: Potency [18] | outcome [2] | outcome [19] | outcome [3] | Potency [4] | Potency [17] | outcome [5] | outcome [6] | outcome [7] | outcome [8] | outcome [9] | outcome [10] | outcome [11] | outcome [12] | outcome [13] | Potency [14] | outcome [15] | outcome [16]

CCCCCCC1(C)CCC(=O)O1 (configuration not stated)
inactive: Potency [18] | outcome [2] | outcome [19] | outcome [3] | Potency [4] | Potency [17] | outcome [5] | outcome [6] | outcome [8] | outcome [9] | outcome [10] | outcome [11] | outcome [12] | outcome [13] | Potency [14] | outcome [15] | outcome [16]

OC1OCCOC1O (configuration not stated)
inactive: Potency [18] | outcome [19] | outcome [3] | Potency [4] | Potency [17] | outcome [5] | outcome [6] | outcome [8] | outcome [9] | outcome [10] | outcome [11] | outcome [12] | outcome [13] | Potency [14] | outcome [15] | outcome [16]

COC(=O)/C=C\C(=O)O
inactive: Potency [18] | outcome [2] | outcome [19] | outcome [3] | Potency [4] | Potency [17] | outcome [5] | outcome [6] | outcome [8] | outcome [9] | outcome [10] | outcome [11] | outcome [13] | Potency [14] | outcome [15] | outcome [16]

CCCCCC/C=C/C(=O)OC
inactive: outcome [2] | outcome [19] | outcome [3] | Potency [4] | outcome [5] | outcome [6] | outcome [8] | outcome [9] | outcome [12] | outcome [13] | Potency [14] | outcome [15] | outcome [16]
